# Assay outcomes (PubChem)
# This is a sample that favours compounds with a hit; in the whole collection about 6.2% have one here.
# RORgamma inh: blocks mouse ROR gamma transcriptional activity; 5.4% of 310,000 active; Potency, µM (doses to about 53.6 µM), without a hit: top-dose activity change, negative = inhibition, actives largely listed as inhibitors; Drosophila S2 Gal4-RORgamma UAS-luciferase reporter, 20 h; note: nearly all actives have a fitted effect of over 60% in size
# Target sequence (P51450 whole entry, looked up, the tested form may be a part): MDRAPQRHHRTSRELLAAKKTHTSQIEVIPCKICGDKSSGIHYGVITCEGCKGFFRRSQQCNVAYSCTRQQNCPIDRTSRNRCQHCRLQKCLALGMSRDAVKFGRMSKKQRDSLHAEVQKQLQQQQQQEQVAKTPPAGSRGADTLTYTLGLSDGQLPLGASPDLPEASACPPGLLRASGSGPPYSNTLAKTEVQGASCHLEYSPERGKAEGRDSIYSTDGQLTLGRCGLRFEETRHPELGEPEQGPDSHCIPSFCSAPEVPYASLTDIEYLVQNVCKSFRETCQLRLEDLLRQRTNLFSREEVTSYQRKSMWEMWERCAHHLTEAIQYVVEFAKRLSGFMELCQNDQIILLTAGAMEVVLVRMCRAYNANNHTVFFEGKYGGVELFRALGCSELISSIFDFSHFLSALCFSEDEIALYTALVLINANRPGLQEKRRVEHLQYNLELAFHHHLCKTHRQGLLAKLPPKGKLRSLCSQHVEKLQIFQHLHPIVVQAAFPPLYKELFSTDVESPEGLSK
#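 ROR gamma transcriptional activity was tracked as Gal4-UAS luciferase output in stably transfected Drosophila Schneider cells, with compound added 1 hr before 700 uM copper sulfate induction and a 20 hr ambient-temperature incubation.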
# KinaseGlo FLuc: counter-screen: inhibitors of Kinase-Glo firefly luciferase; Q27757; Kinase-Glo luciferase, ATP luminescence, 8 min; Potency, µM (doses to about 38.3 µM), without a hit: top-dose activity change, negative = inhibition, hits mostly inhibitors; 0.28% of 200,000 active; note: nearly all actives have a fitted effect of over 60% in size
#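 Compound is pinned into ATP-containing buffer (10 uM ATP, imidazole pH 7.2, 7 mM MgCl2). Kinase-Glo luciferase reagent is then added. Light output is recorded following an 8-min room-temperature incubation.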
# Gal4-VP16 FLuc: inhibits Gal4-VP16 luciferase reporter, ROR gamma counter-screen. Potency, µM (highest dose often 53.6 µM), without a hit: at the top dose activity, negative = inhibition, actives largely listed as inhibitors. AID 2546. Drosophila S2 Gal4-VP16 UAS-luciferase, luminescence, 20 h. 3.5% of 310,000 active;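 note: Gal4-VP16 expression switched on by copper sulfate through the metallothionein promoter; nearly all actives have a fitted effect of over 50% in size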
# The depositor's hits bear a star; ? = inconclusive; . = no result shown; [ ] = another dose, or the depositor's remark. Calls come from the whole dose curve; as a rule, active = well fitted curve in the direction sought with a large enough effect; inconclusive = small, poorly fitted or top-dose-only effect, or another doubt; inactive = no such curve, though single readings can be large; an effect the other way counts as inactive or inconclusive. % is set by controls: 0 for no effect and ±100 for the full control effect; potency is the fitted concentration of half-maximal effect.
SMILES,RORgamma inh,KinaseGlo FLuc,Gal4-VP16 FLuc
Cc1cc(/C=N/Nc2nc(N)ncc2[N+](=O)[O-])c(C)n1-c1ccccc1F,1.6µM*,.,7.1µM*
COc1cccc(-c2nc(NCc3cnc(C)cn3)c3ccccc3n2)c1,2%,-3%,4%
Cc1cc(C)c(NC(=S)N(CCc2ccncc2)C(C)C)c(C)c1,0%,1%,-9%
O=S(=O)(NCC1CCCO1)c1ccc(Cl)nc1 (stereo not given),11%,.,-6%
COc1ccc(C2=Nn3c(nnc3-c3cccc(OC)c3)SC2)cc1,85%,.,2%
Cc1ccc2c(Cl)cc(Cl)c(OCC(=O)NC(=O)NCc3ccco3)c2n1,10µM*,-1%,-18%
O=C(c1ccc(Cl)cc1)c1ccc(Oc2cc(NN3CCCCC3)c([N+](=O)[O-])cc2[N+](=O)[O-])cc1,-41%,.,3%
O=C(CSc1ncn[nH]1)N1c2ccccc2Sc2ccccc21,12%,.,4%
COc1ccc(OC)c(NC(=O)CCN2CCN(Cc3ccccc3)CC2)c1,5%,0%,3%
Fc1ccc(NC(=S)NCc2ccccc2)cc1,8.9µM*,.,10µM*
CN(C)/C(=N\S(=O)(=O)c1ccccc1)c1ccc([N+](=O)[O-])cc1,1%,0%,-4%
COc1cccc2c1OC1(C)CC2NC(=O)N1c1cccc(C(=O)N2CCN(c3ccccc3)CC2)c1 (stereo not given),19%,-3%,-8%[10 µM]
CC1CCCC(C)N1NC(=S)Nc1ccc(OC(F)F)cc1 (stereo not given),3.2µM*,2%,6.3µM*
O=C(NCc1ccco1)c1ccc(Cn2cc([N+](=O)[O-])cn2)o1,18%,-4%,12%
COc1ccc(-n2c(=O)c(-c3cccs3)nc3cnc(OC)nc32)cc1,-16%,.,2%
O=C(c1ccc(CSc2nc3ccncc3[nH]2)cc1)N1CCCCCC1,3%,.,?
CC1CCC(NC(=O)CCNC(=O)c2ccccc2)CC1 (stereo not given),3%,-2%,-14%
Cc1ccccc1Nc1c(-c2ccc(N3CCOCC3)cc2)nc2ncccn12,23%,3%,4%[10 µM]
C=CCNC(=S)NNC(=O)C(CCCC)CC(C)(C)O (stereo not given),2.8µM*,-1%,5.6µM*
CN(Cc1ccccc1)C(=O)c1[nH]cnc1C(=O)NCC(=O)OCc1ccccc1,11µM*,.,-30%
CC(=O)Nc1ccn(C2CC3OCC(NC(=O)C(NC(=O)OC(C)(C)C)C(C)OCc4ccccc4)C3O2)c(=O)n1 (stereo not given),-19%,.,-5%
COc1cccc(C(=O)Nc2cccc3ccccc23)c1OC,45%,.,1%
Cc1cc(C(=O)N/N=C2/CC(C)CC(C)(C)C2)c(C)o1 (stereo not given),-14%,-2%,-6%
Cc1cc(N/N=C/c2ccccc2[N+](=O)[O-])nc(-n2nc(C)cc2C)n1,?,.,0.89µM*
CC(=O)Nc1ccc(N(CC(=O)NC2CCCCC2)C(=O)Cn2nnc(-c3ccccc3)n2)cc1,18%,.,-1%
SMILES,RORgamma inh,KinaseGlo FLuc,Gal4-VP16 FLuc
CC(C)(C)C(=O)n1nc(-c2ccccc2)oc1=O,22%,-6%,-8%
CN(CC(=O)Nc1sc2c(c1C#N)CCCCC2)Cc1nc2ccccc2c(=O)[nH]1,13µM*,-4%,-4%
COc1ccc(-n2cc(-c3ccccc3)[n+]3c2CCCCC3)cc1,4%,4%,?
O=C(Nc1cccc(S(=O)(=O)Nc2ccccc2Cl)c1)c1ccc(Cl)nc1,?,0%,6.3µM*
CC(=O)OC[C@H]1O[C@@H](O/N=C/C[C@@H]2C=C[C@H](OC(C)=O)[C@@H](COC(C)=O)O2)[C@H](OC(C)=O)[C@@H](OC(C)=O)[C@@H]1OC(C)=O,10%,1%,3%
CCN(CC)CCNC(=O)c1c(C)[nH]c(/C=C2\C(=O)Nc3ccc(F)cc32)c1C,-9%[10 µM],.,-11%
Nc1ccccc1SC1CC(=O)N(c2ccc(Cl)c(Cl)c2)C1=O (stereo not given),39%,.,-28%
Cc1ccc(-n2c(C)n[nH]c2=S)cc1,11µM*,-3%,?
CC(C)Oc1ccccc1C1CC(=O)Nc2cc3c(cc21)OCCO3 (stereo not given),1%,0%,?
Cc1ccccc1OCc1nnc(SCCN2CCCC2)n1-c1ccccc1,11µM*,0%,?
COc1cc(Cl)c(C)cc1NC(=O)CSc1nnc(-c2ccccn2)n1Cc1ccco1,14%,2%,-1%
O=C(c1cc(COc2ccc(F)cc2Cl)on1)N1CCCCCC1,37%,.,-3%
CC(=O)N1CCC2(CCN(Cc3ccccc3)CC2)CC1,-9%,-3%,-1%
Cc1cc(C)c2nc(NC(=O)c3ccc([N+](=O)[O-])o3)sc2c1,-21%,.,1%
COc1ccc(C(=O)c2ccc(OC)c(OC)c2)cc1OC,4%,0%,-16%
